HCV inhibitor: blocks hepatitis C virus | AID 651820 | Potency, µM (titrated, usually from 41.8 µM), inactives show at the highest dose activity change, negative = inhibition, hits mostly inhibitors | Huh7.5.1 HCVcc-Cre infection, luciferase reporter, 44 h | 340,000 compounds, 3.4% hits
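Infectious HCVcc-Cre (~0.5 moi) was added to cells just after compound, with cells seeded 4 h earlier at 1,000 per well. Luciferase activity after 44 h culture reported infection; substrate was incubated 15 min at room temperature before reading.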
Pf growth 48h: inhibits P. falciparum growth in the first generation, 48 h. P. falciparum luciferase growth in erythrocytes, 48 h. Potency, µM (series often up to 28.7 µM), for the others: at the highest dose activity change, negative = inhibition, usual class: inhibitors. 310,000 compounds, 5.9% hits. AID 504832
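First compound was added to culture medium, then infected red cells at 0.1% parasitemia and 2% hematocrit (final). After incubation at 37 C under 5% CO2, luciferase detection reagent was dispensed and light output recorded.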
AmpC inh no detg: blocks E. coli AmpC beta-lactamase in detergent-free assay; Potency, µM (titrated, usually from 57.1 µM), for the others: at the top dose activity change, negative = inhibition, usual class: inhibitors; AID 485341; 330,000 compounds, 0.52% hits; AmpC nitrocefin hydrolysis, absorbance 480 nm, 0.0001% Triton;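 note: plate controls were no compound for no effect and no enzyme for full effect; nearly all actives have a fitted effect of over 20% in size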
Target sequence (P00811 whole entry, looked up): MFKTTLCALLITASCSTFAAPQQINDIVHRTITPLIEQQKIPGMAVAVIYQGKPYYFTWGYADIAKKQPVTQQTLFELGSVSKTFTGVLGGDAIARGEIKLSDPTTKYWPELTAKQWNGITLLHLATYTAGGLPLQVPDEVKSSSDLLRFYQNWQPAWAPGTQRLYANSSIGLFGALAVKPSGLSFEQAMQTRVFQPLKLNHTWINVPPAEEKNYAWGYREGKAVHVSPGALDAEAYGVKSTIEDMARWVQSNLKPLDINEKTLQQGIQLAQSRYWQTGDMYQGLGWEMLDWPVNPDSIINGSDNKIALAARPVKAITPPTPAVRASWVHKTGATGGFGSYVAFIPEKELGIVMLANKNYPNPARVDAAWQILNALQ
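AmpC (5.3 nM in the dispensed reagent) in 20 mM phosphate pH 7.0 with 0.01% (detergent screen) or 0.0001% Triton X-100 was preincubated with compounds for 15 min at room temperature. Nitrocefin was then added from an 800 uM solution, and hydrolysis was followed at 480 nm.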
AmpC inh detg: blocks E. coli AmpC beta-lactamase in detergent assay; P00811; AmpC hydrolysis of nitrocefin, absorbance 480 nm, 0.01% Triton; Potency, µM (titrated, usually from 114 µM), for inactives: top-dose activity change, negative = inhibition, actives largely listed as inhibitors; 370,000 compounds, 0.041% hits;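 note: 0% = no-compound wells and -100% = no-enzyme wells; nearly all actives have a fitted effect of over 25% in size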
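AmpC (5.3 nM in the dispensed reagent) in 20 mM phosphate pH 7.0 with 0.01% (detergent screen) or 0.0001% Triton X-100 was preincubated with compounds for 15 min at room temperature. Nitrocefin was then added from an 800 uM solution, and hydrolysis was followed at 480 nm.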
Pf growth 96h: P. falciparum growth inhibition at 96 hours; P. falciparum luciferase reporter growth, 96 h; Potency, µM (doses to about 28.7 µM), for the others: top-dose activity change, negative = inhibition, hits mostly inhibitors; AID 504834; 320,000 compounds, 6.9% hits
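Infected RBCs, 2% Hct / 0.05% parasitemia final; luciferase-reporter P. falciparum; cpd 96 h, 37 C, 5% CO2; luciferase detection reagent; luminescence.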
AMA1-RON2 inh: disrupts binding of P. falciparum AMA1 to RON2; AlphaScreen AMA1-biotinylated RON2 peptide binding; Potency, µM (series often up to 58.2 µM), without a hit: at the top dose activity change, negative = inhibition, most hits filed as inhibitors; 360,000 compounds, 0.2% hits; AID 720542;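 note: 0% = vehicle wells and -100% = peptide control; nearly all actives have a fitted effect of over 45% in size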
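AMA1 (3D7) with his tag at 25 nM final met compounds first, then biotinylated RON2 peptide at 25 nM; detection used donor plus acceptor beads, 10 µg/mL apiece, read by AlphaScreen after 30 min at room temperature.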
Starred values were filed as active, the others as inactive; i = inactive; u = inconclusive; x = no result shown; [ ] = another dose, or the depositor's remark. In the library only some 11% were active in any assay of this set; here they are far more common. Calls come from the whole dose curve; as a rule, active = well fitted curve in the direction sought with a large enough effect; inconclusive = small, poorly fitted or top-dose-only effect, or another doubt; inactive = no such curve, though single readings can be large; an effect the other way counts as inactive or inconclusive. Unless noted, % is set by controls: 0 for no effect and ±100 for the full control effect; potency is the fitted concentration of half-maximal effect.

SMILES	HCV inhibitor	Pf growth 48h	AmpC inh no detg	AmpC inh detg	Pf growth 96h	AMA1-RON2 inh
CCOc1ccc(CCNC(=O)c2cc3c(s2)-c2ccccc2OC3)cc1OCC	x	x	x	1.2%	x	x
COc1ccc(C(=O)NCCn2cc(SCc3c(F)cccc3Cl)c3ccccc32)cc1	x	x	x	-3.6%	x	x
CCOC(=O)c1cc(-c2ccc(OC)c(S(=O)(=O)NC3CCCCC3)c2)on1	x	x	x	-5.9%	x	x
CSCCC(NS(=O)(=O)c1ccc2c(c1)oc(=O)n2C)C(=O)N1CCN(c2cccc(Cl)c2)CC1 (stereo not drawn)	x	x	x	-3.3%	x	x
COc1ccc(N2CC(NC(=O)/C=C\c3ccccc3)CC2=O)cc1OC (stereo not drawn)	x	x	x	-1.3%	x	x
COc1ccc(C(CNC(=O)c2oc3ccccc3c2C)N2CCCCC2)cc1 (stereo not drawn)	x	x	x	16.2%	x	x
COc1cc(CNCCSc2nnnn2C)cc(Br)c1OCc1ccccc1F	u	-2.5%	132.3%	-6.1%	x	1.7%
Cc1cc2nnc(SCc3ccc(F)cc3)n2c2ccccc12	x	x	x	-2.4%	x	x
CCOc1ccc(CNS(=O)(=O)c2c(C(=O)N3CCC(C)CC3)c(C)n(C)c2C)cc1OC	x	x	x	-6.5%	x	x
CCOC(=O)c1c(C)[nH]c(C)c1C(=O)COC(=O)c1ccc(S(=O)(=O)N(CC)CC)cc1	25.1µM*	u	10.2%	-10.0%	u	-17.8%
COc1ccc(Cc2nnc(-c3ccccc3)o2)cc1	3.2%	117.8%	-2.7%	-3.6%	11.7µM*	-25.4%
O=C(Nc1ccc(Cl)c(Cl)c1)Nc1nnc(-c2ccncc2)s1	8.91µM*	26.5%	-16.1%	-8.4%	2.0%	13.6%
N#Cc1ccc(/C=N/NC(=O)CCc2ccc(S(=O)(=O)N3CCOCC3)cc2)cc1	11.1%	u	-8.7%	-7.6%	6.57µM*	-10.7%[2.32 µM]
COc1ccc(C(CNC(=O)c2ccc(-c3nc4ccccc4s3)o2)N2CCCC2)cc1 (stereo not drawn)	u	7.38µM*	76.7%	u	10.4µM*	-2.3%
CC1CCCCN1C(=O)Cn1cc(C=O)c2ccccc21 (stereo not drawn)	-1.1%	-3.9%	-7.0%	-0.1%	13.1µM*	-4.6%
Cc1ccccc1S(=O)(=O)Cc1ccc(C(=O)N2CCN(c3ccccc3F)CC2)o1	10µM*	u	52.7%	u	u	-7.6%
COCCOc1ccc(C(F)(F)F)cc1NC(=O)COC(=O)C12CC3CC(CC(O)(C3)C1)C2	-12.9%	2.33µM*	196.9%	1.1%	u	-1.0%
COCCn1c(-c2cccc([N+](=O)[O-])c2)nc2c1c(=O)[nH]c(=O)n2Cc1ccccc1	-19.5%	u	-13.9%	u	11.7µM*	4.2%
CCCOc1ccc(NC(=O)CC2C(=O)N(CC)C(=S)N2CCNC(C)=O)cc1 (stereo not drawn)	9.7%	-4.7%	38.8%	-15.3%	5.7%	-19.3%
CCCCC(=O)NC(c1ccc(C(C)C)cc1)c1ccc2cccnc2c1O (stereo not drawn)	2.82µM*	1.65µM*	-35.3%	-12.6%	17.0%	83.0%
CC(C)(C)C1CCC(=NNC(=O)CN(c2ccccc2)S(=O)(=O)c2ccccc2[N+](=O)[O-])CC1 (stereo not drawn)	10.8%	-16.5%	u	u	11.0%	14.1%[11.6 µM]
CCC(C)NC(=O)Cn1c(=O)n(CCCCCC(=O)NCc2ccccc2Cl)c(=O)c2sccc21 (stereo not drawn)	x	x	x	2.9%	x	x
CC(=O)Nc1cccc(NC(=O)c2cccc(S(=O)(=O)N3CCN(Cc4ccccc4)CC3)c2)c1	u	10.4µM*	103.4%	-0.8%	10.4µM*	-0.7%
CCOC(=O)c1ccc(NC(=O)CSc2nnc(-c3ccncc3)n2-c2ccccc2)cc1	x	x	x	7.5%	x	x
Cc1cccc2nc(Cn3c(=O)n(-c4ccccc4)c(=O)c4c5c(sc43)CCC5)cc(=O)n12	x	x	x	19.4%	x	x
SMILES	HCV inhibitor	Pf growth 48h	AmpC inh no detg	AmpC inh detg	Pf growth 96h	AMA1-RON2 inh
COc1ccccc1N1CCN(C(=O)c2ccc(CS(=O)(=O)c3ccccc3OC)o2)CC1	-3.3%	u	120.6%	-12.1%	9.28µM*	29.5%
Cc1nc(/C(N)=N/OC(=O)c2c(-c3ccccc3Cl)noc2C)cs1	-13.3%	u	2.3%	-2.3%	10.4µM*	-6.7%
COc1cccc(CNC(=O)c2cccc(NC3=NC4CS(=O)(=O)CC4S3)c2)c1 (stereo not drawn)	13.0%	30.7%	-12.8%	u	-10.1%	2.3%
Cc1ccc(S(=O)(=O)Nc2cc(=O)[nH]c(SCC(=O)Nc3cccc(C(F)(F)F)c3)n2)cc1	0.0%	13.3%	-27.8%	u	-5.5%	6.4%
Cc1c(C(=O)NCc2ccc(F)cc2)oc2ccc(S(=O)(=O)N3CCCCC3)cc12	x	x	x	9.7%	x	x
O=C(CN1CCN(C(=O)c2ccccc2)CC1)Nc1cc(S(=O)(=O)N2CCCC2)ccc1Cl	u	10.4µM*	151.7%	-6.0%	u	10.2%
CCOC(=O)N1CCN(C(=O)C2CCN(C(=O)c3ccc([N+](=O)[O-])cc3)CC2)CC1	12.3%	0.0%	2.6%	-16.7%	u	5.3%
CN(C)CCC(=O)N1c2ccccc2Sc2ccc(C(F)(F)F)cc21	u	29.4%	28.1%	2.2%	0.0%	-2.1%
Fc1ccc(Nc2nc(-c3ccncc3)nc3ccccc23)cc1F	11.2µM*	u	-26.0%	-7.5%	u	x
Cc1nn(-c2ccc3nncn3n2)c(C)c1CCC(=O)Nc1ccc(OC(F)(F)F)cc1	x	x	x	0.9%	x	x
O=C(Nc1nc2c(cc3c4c(cccc42)CC3)s1)c1ccccc1Cl	6.31µM*	-12.4%	-21.1%	-1.0%	-89.4%	16.1%[2.32 µM]
CC(=O)N1N=C(c2ccccc2O)CC1c1cccs1 (stereo not drawn)	3.5%	-4.7%	-18.3%	-15.6%	3.0%	-6.3%
N#Cc1ccc(COC(=O)CSc2nnc(C3CCCCC3)n2N)cc1	4.3%	-0.3%	-6.7%	-4.3%	5.5%	-4.1%
COc1ccc(/C=c2\s/c(=C\C(=O)C(C)(C)C)[nH]c2=O)cc1O	u	u	-28.5%	2.6%	4.15µM*	43.9%
COc1cccc(-c2cc3nc(-c4ccccc4)cc(N4CCC5(CC4)OCCO5)n3n2)c1	u	13.1µM*	68.3%	1.5%	-11.6%	40.5%
CC[N+]1(C)CCC(=C2c3ccccc3CC(=O)c3sccc32)CC1 (stereo not drawn)	1.4%	u	-1.3%	1.7%	11.7µM*	-4.3%
